An excerpt weighted towards active compounds, which were near 4.7% of everything screened.
D1 potentiator: Potentiators of Human D1 Dopamine Receptor: qHTS; HEK293 TREx D1 cells, calcium flux, dopamine EC20 potentiation; potentiation, % at 10 µM; AID 504651, 2011; 360,000 tested, 0.036% active; in the data active = potentiation above about 30%; note: 0% is about no effect
Target sequence (P21728 whole entry, looked up): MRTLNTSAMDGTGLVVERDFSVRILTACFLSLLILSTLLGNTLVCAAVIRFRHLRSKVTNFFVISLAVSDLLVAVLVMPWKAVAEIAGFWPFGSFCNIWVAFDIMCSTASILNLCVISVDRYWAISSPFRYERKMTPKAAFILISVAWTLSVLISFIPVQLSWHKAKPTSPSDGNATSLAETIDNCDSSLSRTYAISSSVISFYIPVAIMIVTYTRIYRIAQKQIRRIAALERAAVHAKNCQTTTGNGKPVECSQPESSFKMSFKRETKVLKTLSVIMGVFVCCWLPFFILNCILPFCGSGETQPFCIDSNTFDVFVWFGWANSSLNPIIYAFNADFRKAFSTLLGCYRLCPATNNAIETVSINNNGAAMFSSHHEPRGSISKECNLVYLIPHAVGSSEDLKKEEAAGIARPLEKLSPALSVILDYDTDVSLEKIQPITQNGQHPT
TRHR ag: qHTS for Small Molecule Agonists and Allosteric Enhancers of Human TRH Receptor: Primary Screen for Agonists; 360,000 tested, 0.18% active; Thyrotropin-releasing hormone receptor (Homo sapiens), P34981; activation, % at 2 µM; TRHR cells, calcium flux fluo-8, FDSS agonist mode; note: 0% is about no effect
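Read-out: compound-evoked intracellular calcium rise in TRHR cells, fluo-8 dye, kinetic FDSS fluorescence at 1 s/cycle following a 10-cycle baseline. Cells cultured overnight before dye loading (30 min–1.5 h, RT).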
D1 agonist: Allosteric Agonists of the Human D1 Dopamine Receptor: qHTS | D(1A) dopamine receptor (Homo sapiens), P21728 | HEK293 T-REx D1 cells, calcium flux, agonist mode | activation, % at 2 µM | 360,000 tested, 1% active | AID 504660, 2011; note: 0% is about no effect
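Agonism was scored from calcium flux recorded over 180 s (1 read/s) after pintool compound addition, following a 10-cycle baseline. Cells were inducible force-coupled HEK293 TREx D1, plated overnight at 30 C and loaded with no-wash calcium dye.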
D1 antagonist: Antagonist of Human D 1 Dopamine Receptor: qHTS. HEK293 TREx D1 cells, calcium flux, dopamine EC80; stronger effect = lower value. 360,000 tested, 3.2% active. activity change, negative = inhibition, % at 10 µM; in the data active = activity change below about -30%; note: % is set by controls: 0 for no effect and ±100 for the full control effect
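After overnight tetracycline induction at 30 C, force-coupled D1 HEK293 cells took up a no-wash calcium dye at room temperature. Compounds were added and monitored 180 s, and the response to EC80 dopamine was then recorded.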
TRHR PAM: qHTS for Small Molecule Agonists and Allosteric Enhancers of Human TRH Receptor: Primary Screen for Enhancers; Thyrotropin-releasing hormone receptor (Homo sapiens), P34981; TRHR cells, fluo-8 calcium fluorescence, EC20 TRH enhancement; enhancement, % at 2 µM; 360,000 tested, 0.66% active; AID 493056, 2011; in the data active = enhancement above about 30%; note: 0% is about no effect
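TRHR-expressing cells loaded with fluo-8 calcium dye were read kinetically (ex 480/em 530) during compound addition, then stimulated with an EC20 of TRH (10 nM final). Enhancement of the Gq-mediated intracellular calcium response was scored.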
Starred values were filed as active, the others as inactive; / = no result shown. Cut-off read from the data, not from the text of the source, unless noted: active = activation above about 30%; inactive = the rest.

SMILES	D1 potentiator	TRHR ag	D1 agonist	D1 antagonist	TRHR PAM
Cc1cc(C)cc(NC(=O)CSc2nc3c([nH]c4ccccc43)c(=O)n2-c2ccc(F)cc2)c1	-0.8	0.7	4.4	5.9	-0.5
COc1ccc(CCNC(=O)C(=O)NCC2OCCN2S(=O)(=O)c2ccc(Cl)cc2)cc1 (configuration not stated)	-11.4	0.0	8.9	-23.7	1.8
COc1ccccc1CNC(=O)c1cc2c(=O)n(Cc3cccs3)ccc2nc1C	-8.8	0.2	3.8	-27.6	-3.9
COc1ccc(CNCc2ccc(C(=O)O)s2)cc1	-1.4	0.9	2.2	17.1	-1.9
Cc1ccc(SCC(=O)OCC(=O)NCc2cccs2)cc1	-1.9	0.2	0.4	-2.2	-1.4
COc1ccccc1NC(=O)C1CCN(C(=O)c2sc3nc[nH]c(=O)c3c2C)CC1	0.1	0.2	0.0	-0.1	3.6
CCCCN(C)CCCNC(=O)Cn1ncc2c3ccccc3n(Cc3cc(C)ccc3C)c2c1=O	-1.4	-1.9	96.2*	-0.3	3.6
Cc1ccc(S(=O)(=O)N(C)C)cc1NC(=O)COC(=O)C1CC1	-2.5	2.1	-0.1	1.4	18.6
O=c1oc2ccccc2cc1-c1ccc(O)cc1O	-1.9	0.3	2.4	-31.5*	6.1
Cc1cccc(C)c1NC(=O)N1CC=CCC1	4.3	0.2	2.3	0.2	-5.4
Cc1c(C(=O)NCc2cccc(Cl)c2)sc2nc3n(c(=O)c12)CCC3	-1.1	-0.2	-0.5	-1.5	12.5
CC1(C)C(C=C(Cl)Cl)C1C(=O)Nc1ccc([N+](=O)[O-])cc1 (configuration not stated)	-7.0	1.4	6.0	-31.0*	-6.5
COc1ccc(NC(=O)c2ccco2)cc1NC(=O)c1cccc(C)c1OC	-6.2	-0.6	2.4	-30.7*	2.1
CCC(=O)Nc1ccc(C(=O)Nc2ccc(Br)cc2F)cc1	-1.1	1.6	3.1	0.7	40.5*
CC(C)(C)OC(=O)Cc1nnc(-c2cc3ccccc3[nH]2)s1	-0.3	1.0	1.7	8.2	-2.6
Cc1cccc(Cc2cnc(NC(=O)c3ccc4c(c3)CC(c3ccccc3)OC4=O)s2)c1 (configuration not stated)	-0.4	0.1	0.7	-0.3	8.3
CCc1ccc(NCc2cc3cc4c(cc3n(CC(=O)Nc3ccc(Cl)cc3)c2=O)OCO4)cc1	3.6	-1.1	176.2*	-1.7	2.9
CN1CCc2c(sc(NC(=O)c3cc(Cl)sc3Cl)c2C(N)=O)C1	7.3	19.3	-0.9	-31.7*	4.4
COc1ccc(C(=O)NC2CC2)cc1OC1CCN(Cc2cc(C)cc(C)c2)CC1	-19.4	0.1	0.5	-50.7*	23.1
Cc1ccc2c(C)c(C(=O)Nc3c(C)n(C)n(-c4ccccc4)c3=O)oc2c1C	-6.9	-0.7	0.4	-37.4*	3.2
FC(F)C(F)(F)Oc1cccc(-c2n[nH]c(=S)n2Cc2ccccc2)c1	4.1	-0.2	0.2	-39.5*	2.1
COc1ccccc1Nc1ccncc1[N+](=O)[O-]	-4.5	-0.5	12.0	-48.2*	-3.5
O=C(Nc1ccc([N+](=O)[O-])cc1)Nc1cnccn1	-9.4	0.2	15.7	-31.8*	-3.0
CSc1ccc(C2C(C(=O)c3ccco3)=C(O)C(=O)N2c2nnc(SC)s2)cc1 (configuration not stated)	0.0	18.3	31.3*	-11.0	7.5
COc1ccc(N2CCN(C(=O)C3CCCN(S(=O)(=O)c4ccc5c(c4)CCCN5C(C)=O)C3)CC2)cc1 (configuration not stated)	-2.1	-0.4	0.9	-23.9	4.4
SMILES	D1 potentiator	TRHR ag	D1 agonist	D1 antagonist	TRHR PAM
COc1ccc(NC(=O)c2ccc3c(SCC(=O)O)c4c(nc3c2)CCC4)c(OC)c1	0.6	0.2	1.6	-35.0*	4.2
Cc1ccc(CC(CC(=O)O)C(=O)Nc2ccc(Cl)cc2)cc1 (configuration not stated)	-5.2	-0.3	6.8	-2.5	-6.6
Cc1ccc2c(=O)cc(C(=O)Nc3ccc(S(=O)(=O)N(C)Cc4ccccc4)cc3)oc2c1C	-2.5	-1.2	3.1	-17.9	4.0
COc1ccc(OC)c2c1C(=O)c1ccccc1C2=O	0.2	35.0*	30.6*	-0.7	-4.0
COCCCNC(=O)c1ccc(Cn2c(=O)c3ccccc3n(CC(N)=O)c2=O)cc1	-4.0	0.7	0.2	-21.2	2.2
COC(=O)Nc1nnc(/C=C/c2ccccc2)s1	0.8	-0.1	1.7	2.1	0.7
O=C(CN1C(=O)COc2ccc(S(=O)(=O)Nc3ccccc3)cc21)NCc1ccccc1Cl	0.4	0.7	5.4	5.0	-18.5
COc1cc(OC)c(NC(=O)CC(c2cccs2)N2Cc3ccccc3C2=O)cc1Cl (configuration not stated)	-1.9	-0.4	4.8	27.4	-5.8
Cc1nn(-c2ccc(F)cc2)c2nc(N)c(C#N)c(-c3ccc(O)c(O)c3)c12	-8.8	1.3	0.3	-45.9*	-7.6
CC(=O)N1CCCc2cc(S(=O)(=O)N3CCCC(C(=O)N4CCN(c5ccccc5F)CC4)C3)ccc21 (configuration not stated)	-3.6	0.1	3.3	-38.8*	1.3
CCOC(=O)C1CCN(C(=O)Cc2c(C(=O)O)n(CC)c3ccccc23)CC1	-4.7	0.6	0.7	-86.7*	2.6
Cc1ccc(CNC(=O)C2CCCN(S(=O)(=O)c3ccc4c(c3)oc(=O)n4C)C2)cc1 (configuration not stated)	-4.2	0.8	2.3	-23.3	2.2
COc1ccccc1CCNC(=O)C(=O)NCC(c1ccco1)S(=O)(=O)c1ccc(F)cc1 (configuration not stated)	-1.9	-0.4	2.5	/	-2.4
O=C(Cc1nnc(CNC(=O)c2ccccc2)s1)Nc1ccc(C(F)(F)F)cc1Cl	-0.7	-0.2	0.4	4.0	-4.0
COc1ccc(-n2nnnc2C2CCN(S(=O)(=O)c3ccc(NC(C)=O)cc3)CC2)cc1	-1.3	1.2	0.0	-4.4	6.0
COc1cc2c(cc1OC)CN(C(=S)Nc1ccc(Cl)cc1)CC2	-6.0	0.1	7.0	-35.3*	-3.6
